Inconclusive results are not listed. Calls of active or inactive are those of the source. The calls were made as follows, unless noted: active = hit-call score of the fitted dose curve at least 0.9, where 1 is the maximum; inactive = score below 0.9.
Assays:
[1] = biological target: Paired box protein Pax-6 (Homo sapiens) (UniProt P26367); assay: ATG_Pax6_CIS: Attagene CIS-FACTORIAL HepG2 Assay for human Paired Box 6 (PAX6) (AID 2282956); conditions: HepG2 CIS-FACTORIAL PAX6 reporter transcription, RNA readout; actives raise or lower the signal
Paired box protein Pax-6 (Homo sapiens), sequence (P26367 whole entry, looked up): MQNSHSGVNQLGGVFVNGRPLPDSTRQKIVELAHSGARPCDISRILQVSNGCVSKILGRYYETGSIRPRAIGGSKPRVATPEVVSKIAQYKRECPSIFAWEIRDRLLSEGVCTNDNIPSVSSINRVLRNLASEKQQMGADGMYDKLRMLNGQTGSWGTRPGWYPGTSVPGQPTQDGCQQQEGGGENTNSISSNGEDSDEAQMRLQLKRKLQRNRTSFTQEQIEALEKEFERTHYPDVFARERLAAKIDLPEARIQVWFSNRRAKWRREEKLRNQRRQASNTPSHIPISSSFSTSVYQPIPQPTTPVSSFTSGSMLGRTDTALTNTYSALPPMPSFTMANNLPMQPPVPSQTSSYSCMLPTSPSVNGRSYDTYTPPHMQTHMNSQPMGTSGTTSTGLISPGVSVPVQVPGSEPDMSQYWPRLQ
How it was run: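 Fluorescent RT-PCR products separated by capillary electrophoresis report PAX6-linked promoter mRNA in HepG2 cells 24 h post-dose. Curves fitted bidirectionally, DMSO as negative control.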

[2] = ATG_PXRE_CIS: Attagene CIS-FACTORIAL HepG2 Assay for human Pregnane X Receptor Element (PXRE) (AID 2282957); conditions: HepG2 Attagene CIS-FACTORIAL PXRE reporter, mRNA; actives raise or lower the signal
How it was run: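 Bidirectional activity, baselined to DMSO, derived from reporter mRNA fluorescence (RT-PCR plus capillary electrophoresis) in HepG2 cells bearing cis-promoter reporter units, 24 h exposure.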

[3] = ATG_Sox_CIS: Attagene CIS-FACTORIAL HepG2 Assay for human SRY-box transcription factor (SOX) (AID 2282960); conditions: HepG2 Attagene cis-factorial SOX reporter, mRNA; actives raise or lower the signal
How it was run: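 Reporter transcripts, measured by RT-PCR and capillary electrophoresis of labelled fragments, report endogenous SOX transcription factor activity. Transiently transfected human HepG2 cells receive chemical for 24 h; changes in either direction are fitted relative to DMSO.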

[4] = biological target: Transcription factor Sp1 (Homo sapiens) (UniProt P08047); assay: ATG_Sp1_CIS: Attagene CIS-FACTORIAL HepG2 Assay for human Specificity Protein 1 (Sp1) (AID 2282961); conditions: HepG2 Sp1 cis-reporter transcription, actives raise or lower the signal
Transcription factor Sp1 (Homo sapiens), sequence (P08047 whole entry, looked up): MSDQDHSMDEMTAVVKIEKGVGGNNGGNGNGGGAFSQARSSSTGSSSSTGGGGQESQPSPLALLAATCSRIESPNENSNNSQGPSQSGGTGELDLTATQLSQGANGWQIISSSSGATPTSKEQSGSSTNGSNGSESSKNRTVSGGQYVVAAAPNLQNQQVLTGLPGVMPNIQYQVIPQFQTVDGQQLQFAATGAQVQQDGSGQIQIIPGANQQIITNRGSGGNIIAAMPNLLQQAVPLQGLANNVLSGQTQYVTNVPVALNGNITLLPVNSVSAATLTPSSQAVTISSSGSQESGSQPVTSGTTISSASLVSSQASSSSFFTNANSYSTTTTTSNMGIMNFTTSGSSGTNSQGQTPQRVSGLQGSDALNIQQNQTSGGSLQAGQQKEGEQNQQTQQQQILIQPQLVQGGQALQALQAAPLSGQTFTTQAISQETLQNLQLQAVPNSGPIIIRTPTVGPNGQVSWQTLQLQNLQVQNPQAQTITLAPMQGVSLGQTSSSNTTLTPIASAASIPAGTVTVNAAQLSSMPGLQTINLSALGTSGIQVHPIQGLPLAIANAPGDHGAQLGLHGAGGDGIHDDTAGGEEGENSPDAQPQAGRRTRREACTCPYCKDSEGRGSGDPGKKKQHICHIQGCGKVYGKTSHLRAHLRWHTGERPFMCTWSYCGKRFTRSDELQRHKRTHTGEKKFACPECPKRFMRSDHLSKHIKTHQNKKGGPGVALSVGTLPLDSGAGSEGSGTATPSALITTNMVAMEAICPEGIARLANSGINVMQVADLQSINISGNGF
How it was run: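 Read-out is reporter transcript level, measured by RT-PCR and fluorescent capillary electrophoresis after 24 h chemical treatment. System: transiently transfected HepG2 cells reporting endogenous transcription factor activity; gain or loss fitted against DMSO baseline.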

[5] = biological target: Signal transducer and activator of transcription 3 (Homo sapiens) (UniProt P40763); assay: ATG_STAT3_CIS: Attagene CIS-FACTORIAL HepG2 Assay for human Signal Transducer and Activator of Transcription 3 (STAT3) (AID 2282963); conditions: HepG2, Attagene cis-factorial STAT3 reporter transcription; actives raise or lower the signal
Signal transducer and activator of transcription 3 (Homo sapiens), sequence (P40763 whole entry, looked up, the tested form may be a part): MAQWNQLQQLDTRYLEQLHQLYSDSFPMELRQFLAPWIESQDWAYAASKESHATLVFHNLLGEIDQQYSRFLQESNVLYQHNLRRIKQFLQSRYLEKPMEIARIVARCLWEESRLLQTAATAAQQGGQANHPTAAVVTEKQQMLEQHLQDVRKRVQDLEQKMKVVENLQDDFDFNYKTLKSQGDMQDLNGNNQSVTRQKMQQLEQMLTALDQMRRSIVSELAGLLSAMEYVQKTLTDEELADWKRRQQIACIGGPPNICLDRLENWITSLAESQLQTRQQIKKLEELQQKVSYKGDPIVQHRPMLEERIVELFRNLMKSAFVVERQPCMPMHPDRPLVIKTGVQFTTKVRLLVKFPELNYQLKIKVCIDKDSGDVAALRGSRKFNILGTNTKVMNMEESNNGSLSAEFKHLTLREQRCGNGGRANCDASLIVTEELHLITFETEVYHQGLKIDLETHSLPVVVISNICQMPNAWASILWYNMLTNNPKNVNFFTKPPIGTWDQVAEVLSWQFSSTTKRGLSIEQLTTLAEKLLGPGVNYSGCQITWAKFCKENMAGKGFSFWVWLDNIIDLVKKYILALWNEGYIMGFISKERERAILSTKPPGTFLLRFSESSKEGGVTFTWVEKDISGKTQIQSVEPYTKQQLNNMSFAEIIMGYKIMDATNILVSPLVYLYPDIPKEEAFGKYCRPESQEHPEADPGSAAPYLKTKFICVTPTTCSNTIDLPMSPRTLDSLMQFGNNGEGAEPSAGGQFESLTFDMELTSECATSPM
How it was run: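 Readout: fluorescent reporter mRNA fragments resolved by capillary electrophoresis. Setup: HepG2 transfected with MRTUs reporting endogenous transcription-factor activity, dosed 24 h. Gain or loss of signal fitted bidirectionally against DMSO control.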

[6] = ATG_TA_CIS: Attagene CIS-FACTORIAL HepG2 Assay for human TA Basal Promoter (AID 2282964); conditions: HepG2 Attagene CIS-factorial TA basal promoter reporter; actives raise or lower the signal
How it was run: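 Read-out: fluorescent reporter-transcript fragments resolved by capillary electrophoresis after RT-PCR and HpaI digestion. Source: HepG2 cells carrying transiently transfected multi-reporter cis constructs, treated 24 h. Endpoint fitted bidirectionally relative to DMSO.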

[7] = ATG_TAL_CIS: Attagene CIS-FACTORIAL HepG2 Assay for human TAL Basal Promoter (AID 2282966); conditions: HepG2 Attagene cis-factorial TAL promoter reporter; actives raise or lower the signal;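 also: background control endpoint measuring basal TAL promoter reporter mRNA not a specific factor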
How it was run: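 Human hepatoma HepG2 cells, transfected with promoter-regulated reporter units, were treated 24 h. Reporter transcript levels, measured through RT-PCR and capillary electrophoresis, were fitted for gain or loss relative to DMSO.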

[8] = ATG_TGFb_CIS: Attagene CIS-FACTORIAL HepG2 Assay for human Transforming Growth Factor (TGF) (AID 2282967); conditions: HepG2 Attagene CIS TGFb reporter, mRNA transcription; actives raise or lower the signal
How it was run: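 Transient MRTU transfection of HepG2 (FuGene 6). Dose 24 h. TriZol RNA, oligo(dT) RT, PCR, 6-FAM primer extension, HpaI cut, CE. Bidirectional fit, DMSO = baseline.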

[9] = ATG_VDRE_CIS: Attagene CIS-FACTORIAL HepG2 Assay for human Vitamin D Receptor Element (VDRE) (AID 2282968); conditions: HepG2 VDRE cis-reporter transcription, actives raise or lower the signal
How it was run: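 Transient MRTU transfection of HepG2, 24 h compound exposure. Readout: reporter transcripts via RT-PCR and capillary electrophoresis, fluorescence. Bidirectional fit vs DMSO.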

[10] = biological target: Nuclear receptor subfamily 1 group I member 3 (Homo sapiens) (UniProt Q14994); assay: ATG_CAR_TRANS: Attagene TRANS-FACTORIAL HepG2 Assay for human Constitutive Androstane Receptor (CAR) (AID 2282969; active = hit-call score of the fitted dose curve at least 0.9, where 1 is the maximum;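 also: activators raise reporter mRNA above DMSO so AC50 marks induction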); conditions: HepG2 Attagene TRANS-FACTORIAL CAR reporter
Nuclear receptor subfamily 1 group I member 3 (Homo sapiens), sequence (Q14994 whole entry, looked up, the tested form may be a part): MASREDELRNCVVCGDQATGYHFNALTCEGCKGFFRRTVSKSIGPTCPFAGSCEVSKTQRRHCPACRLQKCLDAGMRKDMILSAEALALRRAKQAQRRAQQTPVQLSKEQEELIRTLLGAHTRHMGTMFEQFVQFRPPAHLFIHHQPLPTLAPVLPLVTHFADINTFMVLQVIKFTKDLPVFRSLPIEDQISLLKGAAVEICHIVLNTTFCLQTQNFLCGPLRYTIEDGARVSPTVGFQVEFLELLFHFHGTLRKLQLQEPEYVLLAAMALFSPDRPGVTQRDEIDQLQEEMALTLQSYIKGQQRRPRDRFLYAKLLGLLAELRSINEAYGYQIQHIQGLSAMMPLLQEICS
How it was run: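 Transiently transfected HepG2, multiplex TRANS reporters (CAR-Gal4 chimera driving GAL4-UAS reporter). 24 h dosing. Readout: reporter transcript by RT-PCR + capillary electrophoresis, fluorescence intensity; positive direction vs DMSO.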

[11] = biological target: Estrogen receptor (Homo sapiens) (UniProt P03372); assay: ATG_ERa_TRANS: Attagene TRANS-FACTORIAL HepG2 Assay for human Estrogen Receptor alpha (ERa) (AID 2282970; active = hit-call score of the fitted dose curve at least 0.9, where 1 is the maximum); conditions: HepG2 Attagene TRANS ERa GAL4 reporter, mRNA
Estrogen receptor (Homo sapiens), sequence (P03372 whole entry, looked up, the tested form may be a part): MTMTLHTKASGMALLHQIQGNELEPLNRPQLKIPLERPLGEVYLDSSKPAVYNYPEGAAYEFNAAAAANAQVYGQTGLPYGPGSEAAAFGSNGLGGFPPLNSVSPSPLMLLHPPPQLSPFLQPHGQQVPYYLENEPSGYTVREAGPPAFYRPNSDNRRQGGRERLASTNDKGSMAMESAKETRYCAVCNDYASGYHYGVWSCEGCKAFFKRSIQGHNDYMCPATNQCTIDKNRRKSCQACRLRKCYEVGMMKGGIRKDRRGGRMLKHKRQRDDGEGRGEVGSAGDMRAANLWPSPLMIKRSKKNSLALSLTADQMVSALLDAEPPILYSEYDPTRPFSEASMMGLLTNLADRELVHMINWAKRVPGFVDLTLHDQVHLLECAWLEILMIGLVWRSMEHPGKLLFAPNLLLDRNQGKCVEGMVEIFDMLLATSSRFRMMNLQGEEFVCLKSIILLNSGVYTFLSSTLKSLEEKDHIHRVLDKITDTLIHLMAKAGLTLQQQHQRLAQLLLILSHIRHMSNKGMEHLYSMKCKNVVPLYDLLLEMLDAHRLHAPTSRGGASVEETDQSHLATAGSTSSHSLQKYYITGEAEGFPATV
How it was run: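 Signal derives from fluorescence of labelled reporter PCR fragments separated by capillary electrophoresis. HepG2 cells transiently carrying multiple GAL4-UAS reporter units were treated 24 hours, and induction above DMSO baseline was fitted as activity.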

[12] = biological target: X-box-binding protein 1 (Homo sapiens) (UniProt P17861); assay: ATG_Xbp1_CIS: Attagene CIS-FACTORIAL HepG2 Assay for human X-box Binding Protein 1 (XBP1) (AID 2282972); conditions: HepG2 XBP1 cis-element reporter, Attagene multiplex; actives raise or lower the signal
X-box-binding protein 1 (Homo sapiens), sequence (P17861 whole entry, looked up): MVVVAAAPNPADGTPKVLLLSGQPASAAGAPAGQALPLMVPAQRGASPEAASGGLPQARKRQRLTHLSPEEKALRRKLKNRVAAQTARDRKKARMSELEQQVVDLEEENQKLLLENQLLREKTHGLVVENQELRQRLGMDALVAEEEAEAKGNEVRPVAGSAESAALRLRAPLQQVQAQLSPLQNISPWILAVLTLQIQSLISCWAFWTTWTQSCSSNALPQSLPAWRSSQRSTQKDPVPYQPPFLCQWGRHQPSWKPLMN
How it was run: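 Multiplexed cis-reporter readout in transfected HepG2 liver cells. Exposure lasted 24 hours. Activity in either direction was fitted against DMSO as negative control and baseline.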

[13] = ATG_M_19_TRANS: Attagene TRANS-FACTORIAL HepG2 Assay for M19 Transcription Factor (Internal Marker) (AID 2282974; active = hit-call score of the fitted dose curve at least 0.9, where 1 is the maximum); conditions: HepG2 Attagene TRANS-FACTORIAL M19 internal marker reporter
How it was run: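 Background-control readout: after 24 h chemical exposure of transfected HepG2 carrying GAL4-driven reporter units, RNA was reverse-transcribed, amplified, fluorescently labeled and sized by capillary electrophoresis; gain-of-signal fit against DMSO.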

[14] = ATG_GAL4_TRANS: Attagene TRANS-FACTORIAL HepG2 Assay for GAL4 (Internal Marker) (AID 2282976; active = hit-call score of the fitted dose curve at least 0.9, where 1 is the maximum); conditions: HepG2 Attagene TRANS GAL4 internal marker reporter
How it was run: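 Liver HepG2 line bearing multiplexed GAL4-UAS reporter constructs; 24 h chemical treatment. Transcripts were quantified as fluorescent fragments on capillary electrophoresis after RT-PCR and HpaI cut, with activity fitted upward from DMSO.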

[15] = ATG_PPRE_CIS: Attagene CIS-FACTORIAL HepG2 Assay for human Peroxisome Proliferator-activated Response Element (PPRE) (AID 2282958); conditions: HepG2 PPRE cis-element reporter, Attagene transcription factor profiling; actives raise or lower the signal
How it was run: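 Endogenous PPRE-driven transcription is measured in HepG2 cells carrying transfected multi-reporter constructs. Reporter transcripts are quantified by RT-PCR, HpaI digestion and capillary electrophoresis 24 h after dosing. DMSO baseline, bidirectional fit.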

[16] = ATG_RORE_CIS: Attagene CIS-FACTORIAL HepG2 Assay for human RAR-related Orphan Receptor Element (RORE) (AID 2282959); conditions: HepG2 Attagene cis-factorial RORE reporter, mRNA; actives raise or lower the signal
How it was run: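 RORE reporter transcripts reflecting endogenous factor activity were read after 24 h compound exposure of transfected HepG2 cells, using reverse transcription, PCR, fluorescent labelling and capillary electrophoresis sizing. Gain or loss fitted against DMSO.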

[17] = ATG_SREBP_CIS: Attagene CIS-FACTORIAL HepG2 Assay for human Sterol Regulatory Element Binding (SREBP) (AID 2282962); conditions: HepG2 Attagene cis-factorial SREBP reporter, mRNA; actives raise or lower the signal
How it was run: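 Endogenous factor activity is measured in HepG2 through multiplexed reporter units under cis-element control. Following a 24 h incubation, reporter transcripts are reverse-transcribed, PCR-amplified and sized by capillary electrophoresis; activity is fitted in both directions relative to DMSO.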

[18] = ATG_TCF_b_cat_CIS: Attagene CIS-FACTORIAL HepG2 Assay for human T-Cell-Factor with beta-catenin (TCF/b-cat) (AID 2282965); conditions: HepG2 TCF/beta-catenin cis-reporter transcription, actives raise or lower the signal
How it was run: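 HepG2, transient MRTU transfection, cis-element-driven reporters (endogenous TFs). 24 h compound exposure. Readout: reporter mRNA by RT-PCR + 6-FAM primer extension, HpaI digest, capillary electrophoresis. Gain/loss fit vs DMSO baseline.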

[19] = biological target: Estrogen-related receptor gamma (Homo sapiens) (UniProt P62508); assay: ATG_ERRg_TRANS: Attagene TRANS-FACTORIAL HepG2 Assay for human Estrogen-Related Receptor gamma (ERRg) (AID 2282977; active = hit-call score of the fitted dose curve at least 0.9, where 1 is the maximum;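 also: hits increase reporter signal over DMSO so potencies reflect activators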); conditions: HepG2 Attagene TRANS reporter, ERRg transactivation
Estrogen-related receptor gamma (Homo sapiens), sequence (P62508 whole entry, looked up, the tested form may be a part): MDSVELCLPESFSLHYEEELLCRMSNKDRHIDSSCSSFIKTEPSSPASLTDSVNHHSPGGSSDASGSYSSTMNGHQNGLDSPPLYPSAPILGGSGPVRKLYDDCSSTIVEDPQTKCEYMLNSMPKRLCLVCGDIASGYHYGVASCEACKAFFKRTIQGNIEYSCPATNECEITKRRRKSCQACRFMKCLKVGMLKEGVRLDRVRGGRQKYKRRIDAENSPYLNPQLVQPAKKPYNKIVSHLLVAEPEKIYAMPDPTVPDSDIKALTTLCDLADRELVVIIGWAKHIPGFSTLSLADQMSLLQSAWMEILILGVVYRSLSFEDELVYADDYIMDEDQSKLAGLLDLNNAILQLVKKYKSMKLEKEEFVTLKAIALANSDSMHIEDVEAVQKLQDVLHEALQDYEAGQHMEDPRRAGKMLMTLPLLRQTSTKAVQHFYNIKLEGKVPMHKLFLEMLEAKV
How it was run: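 Exogenous NR-Gal4 chimera activity was assessed in HepG2 cells bearing transfected GAL4-UAS reporters. After 24 h dosing, total RNA underwent RT-PCR, fluorescent primer extension and HpaI digestion before capillary electrophoresis, with gain of signal scored against DMSO.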

[20] = biological target: Steroid hormone receptor ERR1 (Homo sapiens) (UniProt P11474); assay: ATG_ERRa_TRANS: Attagene TRANS-FACTORIAL HepG2 Assay for human Estrogen-Related Receptor alpha (ERRa) (AID 2282971; active = hit-call score of the fitted dose curve at least 0.9, where 1 is the maximum); conditions: HepG2 Attagene TRANS reporter, ERRa transactivation
Steroid hormone receptor ERR1 (Homo sapiens), sequence (P11474 whole entry, looked up, the tested form may be a part): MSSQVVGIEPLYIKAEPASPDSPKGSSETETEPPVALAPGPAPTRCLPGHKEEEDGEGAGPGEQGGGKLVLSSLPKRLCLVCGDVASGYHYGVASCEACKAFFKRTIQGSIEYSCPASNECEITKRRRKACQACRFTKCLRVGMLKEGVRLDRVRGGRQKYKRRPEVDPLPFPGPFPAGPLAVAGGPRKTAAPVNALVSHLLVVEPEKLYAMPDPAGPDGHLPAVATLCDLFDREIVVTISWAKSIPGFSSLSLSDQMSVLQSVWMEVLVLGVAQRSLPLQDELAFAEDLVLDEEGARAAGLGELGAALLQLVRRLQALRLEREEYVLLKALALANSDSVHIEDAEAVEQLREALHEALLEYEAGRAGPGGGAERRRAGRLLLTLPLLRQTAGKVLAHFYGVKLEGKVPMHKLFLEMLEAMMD
How it was run: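 Signal gain relative to DMSO for an ERRa-Gal4 chimeric receptor, read as reporter mRNA by RT-PCR/capillary electrophoresis. Human HepG2 liver cells, transient multiplex reporter transfection, 24 h chemical exposure.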

## C=C(C)C(=O)OCCO
[1]
  outcome: inactive
[2]
  outcome: inactive
[3]
  outcome: inactive
[4]
  outcome: inactive
[5]
  outcome: inactive
[6]
  outcome: inactive
[7]
  outcome: inactive
[8]
  outcome: inactive
[9]
  outcome: inactive
[10]
  outcome: inactive
[11]
  outcome: inactive
[12]
  outcome: inactive
[13]
  outcome: inactive
[14]
  outcome: inactive

## CC(C)=CC1CC(C)CCO1 (stereo not drawn)
[1]
  outcome: inactive
[15]
  outcome: inactive
[16]
  outcome: inactive
[3]
  outcome: inactive
[4]
  outcome: inactive
[17]
  outcome: inactive
[5]
  outcome: inactive
[18]
  outcome: inactive
[7]
  outcome: inactive
[8]
  outcome: inactive
[9]
  outcome: inactive

## S=C(NC1CCCCC1)NC1CCCCC1
[1]
  outcome: inactive
[15]
  outcome: inactive
[16]
  outcome: inactive
[3]
  outcome: inactive
[4]
  outcome: inactive
[17]
  outcome: inactive
[5]
  outcome: inactive
[6]
  outcome: inactive
[7]
  outcome: inactive
[8]
  outcome: inactive
[9]
  outcome: inactive
[11]
  outcome: inactive
[12]
  outcome: inactive
[13]
  outcome: inactive
[19]
  outcome: inactive

## CN1C(=O)N(C)C(O)C1O (stereo not drawn)
[1]
  outcome: inactive
[15]
  outcome: inactive
[16]
  outcome: inactive
[3]
  outcome: inactive
[4]
  outcome: inactive
[17]
  outcome: inactive
[5]
  outcome: inactive
[6]
  outcome: inactive
[18]
  outcome: inactive
[7]
  outcome: inactive
[8]
  outcome: inactive
[9]
  outcome: inactive
[10]
  outcome: inactive
[11]
  outcome: inactive
[12]
  outcome: inactive
[13]
  outcome: inactive
[14]
  outcome: inactive

## CCOC(=O)N1CCC(=C2c3ccc(Cl)cc3CCc3cccnc32)CC1
[1]
  AC50: 7.79 µM (active)
[16]
  AC50: 3.42 µM (active)
[3]
  outcome: inactive
[4]
  outcome: inactive
[5]
  outcome: inactive
[7]
  AC50: 8.84 µM (active)
[8]
  outcome: inactive
[9]
  AC50: 1.37 µM (active)
[10]
  outcome: inactive
[11]
  outcome: inactive
[20]
  outcome: inactive
[12]
  outcome: inactive
[13]
  outcome: inactive
[14]
  outcome: inactive

## O=c1n(CCO)c(=O)n(CCO)c(=O)n1CCO
[1]
  outcome: inactive
[15]
  outcome: inactive
[16]
  outcome: inactive
[3]
  outcome: inactive
[4]
  outcome: inactive
[17]
  outcome: inactive
[5]
  outcome: inactive
[6]
  outcome: inactive
[18]
  outcome: inactive
[7]
  outcome: inactive
[8]
  outcome: inactive
[10]
  outcome: inactive
[13]
  outcome: inactive
[14]
  outcome: inactive

## CC(C)(C)c1ccc(N)cc1
[1]
  outcome: inactive
[15]
  outcome: inactive
[16]
  outcome: inactive
[3]
  outcome: inactive
[4]
  outcome: inactive
[17]
  outcome: inactive
[5]
  outcome: inactive
[6]
  outcome: inactive
[18]
  outcome: inactive
[7]
  outcome: inactive
[8]
  outcome: inactive
[9]
  outcome: inactive
[10]
  outcome: inactive
[11]
  outcome: inactive
[20]
  outcome: inactive
[12]
  outcome: inactive
[13]
  outcome: inactive
[14]
  outcome: inactive
[19]
  outcome: inactive

## O=CN1CCCCC1
[1]
  outcome: inactive
[15]
  outcome: inactive
[16]
  outcome: inactive
[3]
  outcome: inactive
[4]
  outcome: inactive
[17]
  outcome: inactive
[5]
  outcome: inactive
[6]
  outcome: inactive
[18]
  outcome: inactive
[7]
  outcome: inactive
[8]
  outcome: inactive
[9]
  outcome: inactive
[10]
  outcome: inactive
[11]
  outcome: inactive
[13]
  outcome: inactive
[14]
  outcome: inactive

## C[Si](C)(CCCN)O[Si](C)(C)CCCN
[1]
  outcome: inactive
[15]
  outcome: inactive
[16]
  outcome: inactive
[3]
  outcome: inactive
[4]
  outcome: inactive
[5]
  outcome: inactive
[6]
  outcome: inactive
[18]
  outcome: inactive
[7]
  outcome: inactive
[8]
  outcome: inactive
[9]
  outcome: inactive
[12]
  outcome: inactive
[14]
  outcome: inactive
